# Sm TGR inh: S. mansoni TGR enzyme inhibition; Potency, µM (series often up to 114 µM), actives largely listed as inhibitors; purified TGR, DTNB reduction, TNB absorbance 405 nm; Q962Y6; 3% of 360,000 active; further: nearly all actives have a fitted effect of over 60% in size
#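 First, TGR (20 nM dispensed) and NADPH were mixed with compound. Second, a 15 min room-temperature incubation followed. Third, further NADPH and then DTNB were added to start the reaction. Finally, TNB absorbance was monitored kinetically.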
# AmpC inh detg: blocks E. coli AmpC beta-lactamase in detergent assay; P00811; AmpC hydrolysis of nitrocefin, absorbance 480 nm, 0.01% Triton; Potency, µM (series often up to 114 µM), usual class: inhibitors; 0.041% of 370,000 active; further: nearly all actives have a fitted effect of over 25% in size
# Target sequence (P00811 whole entry, looked up): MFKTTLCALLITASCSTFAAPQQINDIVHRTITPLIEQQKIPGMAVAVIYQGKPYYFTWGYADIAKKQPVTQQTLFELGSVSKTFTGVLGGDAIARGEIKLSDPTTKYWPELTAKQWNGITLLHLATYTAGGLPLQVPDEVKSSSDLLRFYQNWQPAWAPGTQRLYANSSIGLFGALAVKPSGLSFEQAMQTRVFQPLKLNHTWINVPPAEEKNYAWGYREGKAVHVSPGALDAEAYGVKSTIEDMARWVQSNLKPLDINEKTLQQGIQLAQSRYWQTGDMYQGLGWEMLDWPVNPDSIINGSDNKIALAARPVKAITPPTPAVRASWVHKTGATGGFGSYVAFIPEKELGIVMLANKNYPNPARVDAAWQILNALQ
#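 AmpC (5.3 nM in the dispensed reagent) in 20 mM phosphate pH 7.0 with 0.01% (detergent screen) or 0.0001% Triton X-100 was preincubated with compounds for 15 min at room temperature. Nitrocefin was then added from an 800 uM solution, and hydrolysis was followed at 480 nm.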
# AmpC inh no detg: blocks E. coli AmpC beta-lactamase in detergent-free assay. P00811. AmpC nitrocefin hydrolysis, absorbance 480 nm, 0.0001% Triton. Potency, µM (doses to about 57.1 µM), most hits filed as inhibitors. 0.52% of 330,000 active. AID 485341; further: nearly all actives have a fitted effect of over 20% in size
#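 AmpC (5.3 nM in the dispensed reagent) in 20 mM phosphate pH 7.0 with 0.01% (detergent screen) or 0.0001% Triton X-100 was preincubated with compounds for 15 min at room temperature. Nitrocefin was then added from an 800 uM solution, and hydrolysis was followed at 480 nm.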
# Hits are given with their value; - = inactive; ? = inconclusive; . = not tested or not shown; [ ] = remark or other dose. An excerpt weighted towards active compounds, which were near 3.3% of everything screened. The call rests on the fitted dose curve; in most records, active means well fitted curve in the direction sought with a large enough effect; inconclusive means small, poorly fitted or top-dose-only effect, or another doubt; inactive means no such curve, though single readings can be large; an effect the other way counts as inactive or inconclusive.
SMILES,Sm TGR inh,AmpC inh detg,AmpC inh no detg
Cc1ccc(S(=O)(=O)NCc2ccc3c(c2)cc(C)n3C)cc1,-,?,25.1µM
CCc1cccc(NC(=O)Cn2c(=O)n(CC(=O)NCCc3ccccc3)c(=O)c3ccccc32)c1,-,-,.
CCOC(=O)N1CCc2c(sc3c2c(=O)n(-c2ccc(CC)cc2)c(=O)n3CC(=O)Nc2ccc(C)cc2)C1,-,-,.
COc1ccc(NC(=O)CC2C(=O)N(c3ccc(C)cc3)C(=O)N2Cc2cccnc2)cc1 (stereo not drawn),-,-,.
Cc1cccn2c(=O)c(C=O)c(Cl)nc12,6.3µM,-,-
CO[C@@]1(NC(=O)C2SC(=C(C(N)=O)C(=O)O)S2)C(=O)N2C(C(=O)O)=C(CSc3nnnn3C)CS[C@@H]21 (stereo partly drawn),40µM,18µM,7.1µM
CSc1nc(C)cc(C)c1C(N)=O,-,-,-
O=C(CSc1ccc2nnc(-c3ccc(Cl)cc3)n2n1)N1CCc2ccccc21,-,-,6.3µM
Cc1ccc(Oc2c(C(F)(F)F)oc3c(CN4CCCCC4C)c(O)ccc3c2=O)cc1 (stereo not drawn),-,-,.
O=C(Nc1ccc2oc(-c3cccnc3)nc2c1)c1ccc(-c2ccccc2)o1,35µM,-,.
O=C(/C=C/c1ccc([N+](=O)[O-])s1)N1CCCC1,28.2µM,-,-
Cc1ccccc1CNC(=O)C(=O)NCC(c1ccco1)S(=O)(=O)c1cccs1 (stereo not drawn),?,-,.
COc1ccc(Br)cc1CNC(=O)CN1C(=O)c2cccnc2Oc2ccc(C)cc21,-,-,.
Cc1ccccc1-c1noc(-c2cccnc2N2CCN(c3ccccc3)CC2)n1,-,-,.
CCOC(=O)C1=C(c2ccccc2)NC(SC)=C(C#N)C1c1ccco1 (stereo not drawn),35µM,-,-
O=[N+]([O-])c1ccc(S(=O)(=O)CC(CN2CCCCC2)N2CCCCC2)cc1 (stereo not drawn),7.94µM,-,-
CCOC(=O)c1cccc(NC(=O)N2Cc3ccccc3Oc3ncccc32)c1,-,-,.
COc1ccccc1N1Cc2ccccc2C1,?,-,-
COc1ccc(Cn2c(N)c(C(=O)NCc3ccco3)c3nc4ccccc4nc32)cc1OC,35µM,?,-
Cn1c2ccccc2c(=O)c2c(=O)n(Cc3ccco3)c(-c3ccc(F)cc3)nc21,40µM,-,-
O=C(CSc1nc2ccccc2c(=O)[nH]1)Nc1ccc(Br)cc1,-,-,-
CC(=O)c1ccc(N2CCN(C(=O)c3cc4c(s3)-c3ccccc3OC4)CC2)cc1,-,-,.
Cc1cc(C)c2[nH]c(=O)c(C(c3nnnn3C(C)(C)C)N3CCN(C(=O)c4ccco4)CC3)cc2c1 (stereo not drawn),79µM,-,-
CCC(=O)Nc1ccc(CC)cc1-c1nc2ccccc2n(CC(=O)Nc2cccc(Cl)c2)c1=O,-,-,.
COc1cc(C(CC(=O)NCc2ccccc2)N2Cc3ccccc3C2=O)cc(OC)c1OC (stereo not drawn),-,-,.
SMILES,Sm TGR inh,AmpC inh detg,AmpC inh no detg
CCc1ccc(C2=NN(c3ccc(S(N)(=O)=O)cc3)C(c3ccc(F)cc3)C2)cc1 (stereo not drawn),-,-,0.2µM
CC1(C)S[C@@H]2[C@H](NC(=O)C(NC(=O)N3CCNC3=O)c3ccccc3)C(=O)N2[C@H]1C(=O)O (stereo partly drawn),-,-,-
CCCCC1=CC2=CC(=O)C(C)(OC(=O)CC)C(=O)C2=CN1CCc1c[nH]c2ccccc12 (stereo not drawn),45µM,-,-
CCOC(=S)SCC(=O)Nc1nccs1,-,-,-
COc1ccc2nc(NC(=O)c3nc(S(=O)(=O)Cc4ccccc4F)ncc3Cl)sc2c1,-,-,.
CCOC(=O)N1CCC(NS(=O)(=O)c2ccccc2)CC1,45µM,-,-
O=C(c1cc2nc(-c3ccco3)cc(C(F)(F)F)n2n1)N1CCc2ccccc2C1,50µM,-,-
CC(=O)c1c(C)nc2nc(-c3ccccc3)nn2c1C,-,-,.
CC1=C(C#N)C(NC(=O)c2ccccc2)(C(F)(F)F)C(=O)N1 (stereo not drawn),-,-,.
CN(C)C(=O)COc1ccc(C(=O)/C=C/c2cccnc2)cc1,?,-,-
COc1ccc(CN(C)CC2CCCN(CCc3ccccc3C)C2)cc1O (stereo not drawn),-,-,-
CCOC(=O)N1CCN(c2nc3c(C)cccn3c(=O)c2C=O)CC1,40µM,-,-
O=C(N=C1c2ccccc2CN1c1ccc(F)c(F)c1)c1cccnc1,44.7µM,-,-
Cc1c(Cl)cccc1NC(=O)Nc1ccc2snnc2c1,-,-,.
CC(C)(C)OC(=O)NCCc1nnc(S(=O)(=O)Cc2ccc(Cl)cc2Cl)o1,0.89µM,?,0.32µM
O=C(c1cc2cc3ccc(Cl)cc3nc2o1)N1CCN(c2cccc(Cl)c2)CC1,-,-,.
Cc1ccc(S(=O)(=O)N(CC(=O)Nc2cccnc2)c2cc(Cl)ccc2C)cc1,-,-,.
O=C(/C=C/c1cccs1)N1CCCCC1,.,-,-
N#CCCN1CCN(S(=O)(=O)c2ccc(S(=O)(=O)N3CCCCCC3)cc2)CC1,-,?,-
Cc1ccc(NC(=O)C2CCCN(c3nc4ccccc4s3)C2)c(C)c1 (stereo not drawn),-,-,.
CCOc1ccc(Sc2cc(C(=O)NCCCOC)c3ccccc3n2)cc1,-,-,.
CC(C)(C)c1ccc(/C([O-])=C(/C(=S)NCc2ccco2)[n+]2ccccc2)cc1,56µM,-,-
O=C1/C(=C/c2ccc(Cl)cc2)SC(=S)N1CCC(=O)N1CCCCC1CCO (stereo not drawn),-,-,-
COc1ccc(Cn2c(C(=O)O)c(CNCc3ccc(C)o3)c3ccc(OC)cc32)cc1,-,-,.
CC1CCCCC1N(C)C1CCN(C(=O)CNC(=O)/C=C/c2cccc(Cl)c2)CC1 (stereo not drawn),35µM,-,-
SMILES,Sm TGR inh,AmpC inh detg,AmpC inh no detg
CCc1ccc(-c2nn(CC(=O)Nc3ccccc3)c3c2cnc2ccc(F)cc23)cc1,-,-,.
COc1ccccc1CNc1nc(-c2ccco2)nn1C(=O)c1ccccc1[N+](=O)[O-],89µM,-,.
COc1ccc(N(Cc2cccs2)C(=O)COc2cc(C)c(Cl)c(C)c2)cc1,-,-,.
Cc1nc(-c2ccc(S(=O)(=O)Nc3cc(Cl)ccc3C)cc2)co1,-,-,.
Cc1ccc(Cl)cc1NC(=O)Cn1nnc2sc3c(c2c1=O)CCC(C(C)(C)C)C3 (stereo not drawn),-,-,.
O=C(c1ccccc1)N1CCN(CCc2ccncc2)CC1,?,-,.
CCOc1ccc(CCNC(=O)CCn2c(=O)c3cccn3c3ccc(F)cc32)cc1OCC,-,-,.
Cn1c(=O)n(C/C=C/c2ccccc2)c(=O)c2c1nc1n2CCN1c1ccccc1,-,-,.
CC(=O)c1cccc(NC(=O)CCc2c(C)nc3c(-c4ccc(F)cc4)c(C)nn3c2C)c1,-,-,.
CCOCCc1nn2c(=O)cc(COC(=O)c3ccc(NC(=O)C(C)(C)C)cc3)nc2s1,-,-,.
CCCN1C(=O)/C(=C/c2ccc(C)s2)NC1=S,?,?,-
CCOC(=O)c1nnn(-c2nonc2-n2cccc2)c1CN1CCC(C)CC1,-,?,-
Cc1cc(/C=N/NC(=O)C(O)(c2ccccc2)c2ccccc2)c(C)n1-c1ccccc1,-,-,-

# Compound activity as filed in PubChem.
